Measured values reported in PubChem BioAssay (NCATS).
Records with an inconclusive call do not appear. Active and inactive are the calls of the source. Calls come from the whole dose curve; as a rule, active = well fitted cell-killing curve with a large enough effect; inconclusive = small, poorly fitted or top-dose-only effect, or effect the other way; inactive = no such curve, though single readings can be large or run the other way.

Key:
[1] = Quantitative High-Throughput drug screen in 47 multiple myeloma cell lines against the NCATS MIPE library collection: L363_DSMZ cell viability assay (AID 1918984); conditions: L363 myeloma viability, CellTiter-Glo ATP luminescence, 48 h; viability (% of control): at 45.8 µM (top of the series); note: nearly all actives have a fitted effect of over 40% in size; note: potency is the fitted concentration of half-maximal effect
Procedure, shortened: (§1)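 qHTS format: cells plated (500/well), pin-dosed with MIPE 4.0 compounds, kept 48 h at 37 °C. Readout was CellTiter-Glo luminescence, median RLU.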

[2] = Quantitative High-Throughput drug screen in 47 multiple myeloma cell lines against the NCATS MIPE library collection: OCIMY7_PLB cell viability assay (AID 1918987); conditions: OCI-MY7 myeloma viability, CellTiter-Glo ATP, 48 h; viability (% of DMSO): at 45.8 µM (top of the series); note: potency is the fitted concentration of half-maximal effect; nearly all actives have a fitted effect of over 65% in size
Procedure, shortened: as §1

[3] = Quantitative High-Throughput drug screen in 47 multiple myeloma cell lines against the NCATS MIPE library collection: OCIMY5_PLB cell viability assay (AID 1918988); note: potency is the fitted concentration of half-maximal effect; nearly all actives have a fitted effect of over 65% in size
Procedure, shortened: as §1

[4] = Quantitative High-Throughput drug screen in 47 multiple myeloma cell lines against the NCATS MIPE library collection: OPM1_PLB cell viability assay (AID 1918989); note: nearly all actives have a fitted effect of over 40% in size; note: potency is the fitted concentration of half-maximal effect;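 for viability (% of control): 100% = DMSO-only wells and 0% = media-only wells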
Procedure, shortened: as §1

[5] = Quantitative High-Throughput drug screen in 47 multiple myeloma cell lines against the NCATS MIPE library collection: SKMM1_PLB cell viability assay (AID 1919863); conditions: SKMM1 myeloma viability, CellTiter-Glo ATP, 48 h; viability: stronger effect = lower value; note: nearly all actives have a fitted effect of over 35% in size; note: potency is the fitted concentration of half-maximal effect
Procedure, shortened: as §1

[6] = Quantitative High-Throughput drug screen in 47 multiple myeloma cell lines against the NCATS MIPE library collection: XG6_PLB cell viability assay (AID 1919865); note: nearly all actives have a fitted effect of over 40% in size; note: potency is the fitted concentration of half-maximal effect;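 for viability (% of control): 100% = DMSO-only wells and 0% = media-only wells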
Procedure, shortened: as §1

[7] = Quantitative High-Throughput drug screen in 47 multiple myeloma cell lines against the NCATS MIPE library collection: XG1_PLB cell viability assay (AID 1919866); note: nearly all actives have a fitted effect of over 35% in size; note: potency is the fitted concentration of half-maximal effect
Procedure, shortened: as §1

[8] = Quantitative High-Throughput drug screen in 47 multiple myeloma cell lines against the NCATS MIPE library collection: VP6_DJ cell viability assay (AID 1919867); note: potency is the fitted concentration of half-maximal effect; nearly all actives have a fitted effect of over 40% in size
Procedure, shortened: as §1

[9] = Quantitative High-Throughput drug screen in 47 multiple myeloma cell lines against the NCATS MIPE library collection: PE2_PLB cell viability assay (AID 1919869); note: nearly all actives have a fitted effect of over 35% in size; note: potency is the fitted concentration of half-maximal effect;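 for viability (% of control): 100% = DMSO-only wells and 0% = cell-free media-only wells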
Procedure, shortened: as §1

[10] = Quantitative High-Throughput drug screen in 47 multiple myeloma cell lines against the NCATS MIPE library collection: KMS28BM_JCRB cell viability assay (AID 1919874); note: nearly all actives have a fitted effect of over 35% in size; note: potency is the fitted concentration of half-maximal effect
Procedure, shortened: as §1

[11] = Quantitative High-Throughput drug screen in 47 multiple myeloma cell lines against the NCATS MIPE library collection: U266_ATCC cell viability assay (AID 1919864); note: nearly all actives have a fitted effect of over 35% in size; note: potency is the fitted concentration of half-maximal effect;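 for viability (% of DMSO control): 0% = media-only wells without cells and 100% = DMSO-only wells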
Procedure, shortened: as §1

[12] = Quantitative High-Throughput drug screen in 47 multiple myeloma cell lines against the NCATS MIPE library collection: UTMC2_PLB cell viability assay (AID 1919868); conditions: CellTiter-Glo ATP luminescence, 48 h; viability (% of DMSO control): at 45.8 µM (top of the series); note: nearly all actives have a fitted effect of over 55% in size; note: potency is the fitted concentration of half-maximal effect;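 for viability (% of DMSO control): 100% = DMSO-only wells and 0% = media-only wells without cells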
Procedure, shortened: as §1

[13] = Quantitative High-Throughput drug screen in 47 multiple myeloma cell lines against the NCATS MIPE library collection: PCM6_Riken cell viability assay (AID 1919870); note: nearly all actives have a fitted effect of over 30% in size; note: potency is the fitted concentration of half-maximal effect;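 for viability (% of control): 100% = DMSO-only wells and 0% = media-only wells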
Procedure, shortened: as §1

[14] = Quantitative High-Throughput drug screen in 47 multiple myeloma cell lines against the NCATS MIPE library collection: KMS11_JCRBsus cell viability assay (AID 1919873); note: nearly all actives have a fitted effect of over 50% in size; note: potency is the fitted concentration of half-maximal effect;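 for viability (% of control): 100% = DMSO-only wells and 0% = media-only wells without cells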
Procedure, shortened: as §1

[15] = Quantitative High-Throughput drug screen in 47 multiple myeloma cell lines against the NCATS MIPE library collection: KMS28PE_JCRB cell viability assay (AID 1918983); note: nearly all actives have a fitted effect of over 35% in size; note: potency is the fitted concentration of half-maximal effect
Procedure, shortened: as §1

[16] = Quantitative High-Throughput drug screen in 47 multiple myeloma cell lines against the NCATS MIPE library collection: RPMI8226_ATCC cell viability assay (AID 1919871); note: nearly all actives have a fitted effect of over 30% in size; note: potency is the fitted concentration of half-maximal effect
Procedure, shortened: as §1

[17] = Quantitative High-Throughput drug screen in 47 multiple myeloma cell lines against the NCATS MIPE library collection: OPM2_DSMZ cell viability assay (AID 1919872); note: nearly all actives have a fitted effect of over 30% in size
Procedure, shortened: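 qHTS of the MIPE 4.0 collection: 500 myeloma cells/well, 48 h drug exposure at 37C in 5% CO2, then CellTiter-Glo for 5 min at room temperature before luminescence reading.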

[18] = Quantitative High-Throughput drug screen in 47 multiple myeloma cell lines against the NCATS MIPE library collection: KMS34_JCRB cell viability assay (AID 1918985)
Procedure, shortened: as §1

CCCCN(CCCC)CC(O)c1cc(Cl)cc2c1-c1ccc(Cl)cc1C2=Cc1ccc(Cl)cc1 (configuration not stated)
inactive: Potency [1]
active: Potency [2] 26.4 µM | Potency [3] 10.5 µM | Potency [4] 18.7 µM | Potency [5] 33.2 µM | Potency [6] 26.4 µM | Potency [7] 23.5 µM | Potency [8] 23.5 µM | Potency [9] 20.9 µM | Potency [10] 23.5 µM

CCNC(=O)c1noc(-c2cc(C(C)C)c(O)cc2O)c1-c1ccc(CN2CCOCC2)cc1
active: Potency [2] 0.0469 µM | Potency [4] 0.0833 µM | Potency [11] 0.0332 µM | Potency [6] 0.132 µM | Potency [7] 0.0743 µM | Potency [8] 0.0372 µM | Potency [12] 0.0833 µM | Potency [9] 0.105 µM | Potency [13] 0.0526 µM | Potency [14] 0.0235 µM | Potency [10] 0.0332 µM

CNC(=O)c1c(-c2ccc(F)cc2)oc2cc(N(CCO)S(C)(=O)=O)c(C3CC3)cc12
active: Potency [7] 20.9 µM

CCOC(=O)[C@@H](N)CCC(=O)N[C@@H](CSCc1ccccc1)C(=O)N[C@@H](C(=O)OCC)c1ccccc1
inactive: Potency [15] | Potency [16] | Potency [14] | Potency [10]
active: Potency [6] 11.8 µM | Potency [7] 23.5 µM | Potency [12] 23.5 µM | Potency [9] 20.9 µM

CC(C)n1c(C=C[C@H](O)C[C@H](O)CC(=O)O)c(-c2ccc(F)cc2)c2ccccc21
active: Potency [1] 4.18 µM | Potency [2] 4.18 µM | Potency [4] 5.26 µM | Potency [5] 16.6 µM | Potency [11] 4.18 µM | Potency [6] 16.6 µM | Potency [7] 4.69 µM | Potency [8] 16.6 µM | Potency [9] 14.8 µM | Potency [16] 18.7 µM | Potency [14] 8.33 µM

Cn1cnc(-c2cc3nccc(Oc4ccc(NC(=S)NC(=O)Cc5ccccc5)cc4F)c3s2)c1
active: Potency [12] 0.132 µM | Potency [9] 13.2 µM | Potency [14] 20.9 µM

Cc1cc(C(C)Nc2ccccc2)c2nc(N3CCOCC3)cc(=O)n2c1 (configuration not stated)
active: Potency [2] 2.09 µM | Potency [4] 20.9 µM | Potency [8] 3.32 µM
inactive: Potency [11] | Potency [16] | Potency [17]

COc1cc(Nc2nc3ccccc3nc2NS(=O)(=O)c2ccc(NC(=O)c3ccc(C)c(OC)c3)cc2)cc(OC)c1
active: Potency [3] 4.69 µM | Potency [5] 10.5 µM | Potency [7] 13.2 µM | Potency [8] 5.9 µM | Potency [13] 2.35 µM
inactive: Potency [10]

C=CC(=O)Nc1cccc(Sc2nc(Nc3ccc(N4CCN(C)CC4)cc3)ncc2Cl)c1
active: Potency [2] 0.743 µM | Potency [5] 37.2 µM | Potency [6] 0.526 µM | Potency [7] 1.05 µM

COc1nccc(-c2c(-c3ccc(F)cc3)ncn2C2CCNCC2)n1
active: Potency [15] 13.2 µM | Potency [3] 16.6 µM | Potency [5] 9.35 µM | Potency [7] 14.8 µM | Potency [8] 1.18 µM | Potency [10] 0.469 µM
inactive: Potency [17]

Cc1cc(NC(=O)Nc2ccc(N(C)C)cc2)c2cc(F)cc(F)c2n1
inactive: Potency [15] | Potency [4] | Potency [11] | Potency [6] | Potency [12] | Potency [9] | Potency [13] | Potency [10]
active: Potency [7] 3.32 µM

CC[C@@H]([C@H](C)O)n1ncn(-c2ccc(N3CCN(c4ccc(OCC5CO[C@@](Cn6cncn6)(c6ccc(F)cc6F)C5)cc4)CC3)cc2)c1=O (some centres not stated)
inactive: Potency [4] | Potency [11]
active: Potency [3] 18.7 µM | Potency [6] 20.9 µM | Potency [8] 23.5 µM | Potency [9] 10.5 µM | Potency [14] 11.8 µM

CCC(=O)OCC(=O)[C@@]1(OC(=O)CC)[C@@H](C)C[C@@H]2[C@H]3CCC4=CC(=O)C=C[C@]4(C)[C@@]3(F)[C@@H](O)C[C@@]21C
active: Potency [1] 1.05 µM | Potency [4] 14.8 µM | Potency [6] 11.8 µM | Potency [8] 11.8 µM | Potency [13] 7.43 µM | Potency [16] 0.418 µM | Potency [14] 0.0526 µM
inactive: viability [5] 97.1%

Cc1ccc2c(c1)C(=O)[C@]1(O)CCN(c3ccccc3)C1=N2
active: Potency [18] 1.48 µM | Potency [12] 4.69 µM | Potency [10] 10.5 µM
inactive: Potency [1] | Potency [4] | Potency [6] | Potency [7] | Potency [9] | Potency [13] | Potency [17]

COc1cc2c(cc1Cc1cccc(Cl)c1F)c(=O)c(C(=O)O)cn2[C@H](CO)C(C)C
active: Potency [18] 20.9 µM | Potency [2] 18.7 µM | Potency [3] 7.43 µM | Potency [6] 18.7 µM | Potency [7] 18.7 µM | Potency [8] 10.5 µM | Potency [9] 23.5 µM | Potency [13] 16.6 µM | Potency [16] 14.8 µM | Potency [14] 2.96 µM | Potency [10] 23.5 µM
